Experimental findings from the supplement of paper PMC9334596 are described below.

Structures are written as SMILES. Values joined by “and” are separate entries in the source; they are usually repeats but may differ in a detail not shown here. Identical values can stand only once. The full ranking holds about 5,300 compounds; the median of “PER2::LUC luminescence relative to vehicle control” is about 0.96, and the highest 2% start at about 1.3. Only a selection was taken, and the highest values are over-represented in it overall.

This test concerns mPer2Luc MEF. As to the kind of experiment: PER2::LUC luminescence relative to vehicle control (fold of vehicle); higher = higher PER2::LUC reporter signal. The conditions noted are these: 10 µM. In a few lines:
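Each value gives PER2::LUC luminescence as fold of vehicle control, measured with the ONE-Glo luciferase assay system in mouse embryonic fibroblasts carrying the mPer2Luc reporter. Cells grown in DMEM with 10% FBS at 37 °C and 5% CO2 were seeded at ~3000 per well in 384-well plates. Library compounds were added at 10 μM 48 h later, and readings were taken 24 h and 30 h after treatment.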

Turning to `CC1CCC(C(C)C)C(O)C1` (racemic), the “PER2::LUC luminescence” value was found to be 1.02 (time after treatment 24 h) and 1.25 (time after treatment 30 h).

For `NC1(C(=O)O)CCc2cc(C(=O)O)ccc21` (stereo not drawn), the “PER2::LUC luminescence” value is, setting by setting: (time after treatment 24 h) 0.992; (time after treatment 30 h) 0.984.

For `COc1ccnc(C[S+]([O-])c2nc3cc(OC(F)F)ccc3[nH]2)c1OC` (stereo not drawn), the “PER2::LUC luminescence” value is, setting by setting: (time after treatment 24 h) 0.944 and 1.32; (time after treatment 30 h) 1.01 and 0.991.

`CCCN(CCC)S(=O)(=O)c1ccc(C(=O)O)cc1`: the “PER2::LUC luminescence” value is 0.832 (time after treatment 24 h) and 0.861 (time after treatment 30 h).

`CNc1ncnc2c1ncn2[C@@H]1O[C@H](CO)[C@@H](O)[C@H]1O`: the “PER2::LUC luminescence” value was 0.974 (time after treatment 24 h) and 1.04 (time after treatment 30 h).

With `CN(Cc1ccccc1)c1ccc2cc(C(=O)O)c(=O)oc2c1`, the “PER2::LUC luminescence” value came to 1.06 (time after treatment 24 h) and 0.948 (time after treatment 30 h).

Consider `O=c1cc(-c2ccccc2O)oc2cc(O)ccc12`, for which the “PER2::LUC luminescence” value was found to be 1.27 (time after treatment 24 h) and 1.38 (time after treatment 30 h).

Turning to `c1ccc2c3c([nH]c2c1)[C@H]1[C@@H]2CC[C@@H]([C@@H]4CCCN[C@@H]42)N1CC3`, the “PER2::LUC luminescence” value (time after treatment 24 h) was 1.23 and the “PER2::LUC luminescence” value (time after treatment 30 h) is 1.

For `C#CCN(Cc1cc2c(=O)[nH]c(C)nc2cc1Br)c1ccc(C(=O)NCc2cccnc2)cc1`, the “PER2::LUC luminescence” value runs as follows: (time after treatment 24 h) 0.902; (time after treatment 30 h) 0.731.

Consider `Cc1oncc1C(=O)Nc1ccc(C(F)(F)F)cc1`, for which the “PER2::LUC luminescence” value came out at 1.35 (time after treatment 24 h) and 1.82 (time after treatment 30 h).

Regarding `CC(C)(Cc1nc(-c2ccc(O)cn2)no1)C(=O)NC1=C(C(=O)O)CCCC1`, the “PER2::LUC luminescence” value by setting is: (time after treatment 24 h) 1.02; (time after treatment 30 h) 1.08.

Take `CC[C@H](C)[C@H]1O[C@]2(C=C[C@@H]1C)C[C@@H]1C[C@@H](C/C=C(\C)[C@@H](O[C@H]3C[C@H](OC)[C@@H](O[C@H]4C[C@H](OC)[C@@H](O)[C@H](C)O4)[C@H](C)O3)[C@@H](C)/C=C/C=C3\CO[C@@H]4[C@H](OC)C(C)=C[C@@H](C(=O)O1)[C@]34O)O2`: the “PER2::LUC luminescence” value was 0.767 (time after treatment 24 h) and 0.843 (time after treatment 30 h).

As for `COC(=O)c1ccc2c(c1)nc(NC(=O)c1ccccc1)n2CCCc1ccccc1`, the “PER2::LUC luminescence” value reads like this: (time after treatment 24 h) 1.09; (time after treatment 30 h) 0.933.

For the compound `CCOc1ccccc1C(N)=O`, the “PER2::LUC luminescence” value (time after treatment 24 h) was 1.03 and 0.951; the “PER2::LUC luminescence” value (time after treatment 30 h) was 0.986 and 0.793.

`COc1cc(O)c(C(=O)/C=C/c2ccccc2)c(OC)c1`: the “PER2::LUC luminescence” value (time after treatment 24 h) amounted to 0.907 and the “PER2::LUC luminescence” value (time after treatment 30 h) stood at 0.937.

`S=C(Nc1ccccc1)Nc1nccs1`: the “PER2::LUC luminescence” value is, setting by setting: (time after treatment 24 h) 1.46; (time after treatment 30 h) 1.58.

Take `COc1ccc(/C=C/C(=O)Nc2ccccc2C(=O)O)cc1OC`: for the setting “time after treatment 24 h”, the “PER2::LUC luminescence” value is 0.844 and 0.327.

As for `N#Cc1cccc2sc(C(=O)N=C(N)N)cc12`, the “PER2::LUC luminescence” value runs as follows: (time after treatment 24 h) 1.02; (time after treatment 30 h) 1.08.

Turning to `COC(=O)CC1CC(c2ccc(O)cc2)=NO1` (stereo not drawn), the “PER2::LUC luminescence” value (time after treatment 24 h) turned out to be 1.51 and the “PER2::LUC luminescence” value (time after treatment 30 h) is 1.75.

For `Cc1cc(NC(=O)Nc2ccc3c(ccn3C)c2)sn1`, the “PER2::LUC luminescence” value runs as follows: (time after treatment 24 h) 1.59; (time after treatment 30 h) 1.52.

For `C=CCCCCCCCCCCCC(O)CC(O)COC(C)=O` (stereo not drawn), the “PER2::LUC luminescence” value turned out to be 0.894 (time after treatment 24 h) and 0.95 (time after treatment 30 h).

Consider `O=c1cc(-c2ccc(O)c(O[C@@H]3O[C@H](CO)[C@@H](O)[C@H](O)[C@H]3O)c2)oc2cc(O[C@@H]3O[C@H](CO)[C@@H](O)[C@H](O)[C@H]3O)cc(O)c12`, for which the “PER2::LUC luminescence” value (time after treatment 24 h) worked out at 1.07 and the “PER2::LUC luminescence” value (time after treatment 30 h) was determined as 1.04.

Turning to `O=C1c2ccccc2C(=O)c2oc(-c3ccccc3)nc21`, the “PER2::LUC luminescence” value runs as follows: (time after treatment 24 h) 1.15; (time after treatment 30 h) 0.538.

On to `CC(C)Cc1ccc(C(C)C(=O)O)cc1` (racemic), for which the “PER2::LUC luminescence” value reads like this: (time after treatment 24 h) 1.12; (time after treatment 30 h) 0.938.

As for `O=C(O)/C=C/c1ccc(O)c(O)c1`, the “PER2::LUC luminescence” value (time after treatment 24 h) came out at 0.886 and the “PER2::LUC luminescence” value (time after treatment 30 h) came to 0.894.

With `OCC12COC(c3ccc(F)cc3)N1C(c1ccc(F)cc1)OC2` (stereo not drawn), the “PER2::LUC luminescence” value was 1.07 (time after treatment 24 h) and 1.03 (time after treatment 30 h).

Turning to `COc1ccc(C(=O)c2ccccc2O)c(O)c1`, the “PER2::LUC luminescence” value (time after treatment 24 h) stood at 1.02 and the “PER2::LUC luminescence” value (time after treatment 30 h) came out at 1.04.

Regarding `CC(=O)Nc1ncc([N+](=O)[O-])s1`, the “PER2::LUC luminescence” value reads like this: (time after treatment 24 h) 1.33 and 1.09; (time after treatment 30 h) 0.865 and 1.09.

For `Cc1ncc([N+](=O)[O-])n1C`, the “PER2::LUC luminescence” value is 1.13 (time after treatment 24 h) and 0.998 (time after treatment 30 h).

Consider `CCS(=O)(=O)N1CC(CC#N)(n2cc(-c3ncnc4[nH]ccc34)cn2)C1`, for which the “PER2::LUC luminescence” value (time after treatment 24 h) is 1.09 and 0.875; the “PER2::LUC luminescence” value (time after treatment 30 h) was 1.24 and 1.03.

On to `COc1cccc(-c2cc(=O)c3cc(OC)ccc3o2)c1`, for which the “PER2::LUC luminescence” value (time after treatment 24 h) is 1.22 and the “PER2::LUC luminescence” value (time after treatment 30 h) was 1.49.

As for `CCC(C(=S)O[C@]12CCC[C@H](CC1)N2C)c1ccccc1` (stereo partly drawn), the “PER2::LUC luminescence” value is, setting by setting: (time after treatment 24 h) 0.715; (time after treatment 30 h) 0.77.
